Results on eight molecules are retold here after PubChem BioAssay (NCATS).

Results filed as inconclusive are left out. Where a structure was tested more than once in an assay, its records may differ in their call. The source made the active and inactive calls. Unless noted, calls come from the whole dose curve; as a rule, active = well fitted curve in the direction sought with a large enough effect; inconclusive = small, poorly fitted or top-dose-only effect, or another doubt; inactive = no such curve, though single readings can be large; an effect the other way counts as inactive or inconclusive.

Experiment [1] is described as follows: Cytometric Cell-Based qHTS for Inhibitors of the mTORC1 Signaling Pathway in MEF (Tsc2-/-, p53-/-) Cells (AID 2660).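 Note: percent of cells above a phospho-rpS6 to PI ratio cutoff in each well; series mostly up to about 38 µM.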 A digest of the protocol:
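Tsc2-/-, p53-/- MEFs (empty vector) exposed to compound 24 h at 37 C, fixed, stained with Alexa-488 anti-phospho-rpS6 Ser235/236 and propidium iodide. Acumen laser scanning; phospho-S6/PI ratio thresholded against 7.5 nM rapamycin, reported as % positive cells.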

A short description of experiment [2]: High Content Imaging Cell-Based qHTS for Inhibitors of the mTORC1 Signaling Pathway in MEF (Tsc2-/-, p53-/-) Cells (AID 2666). A digest of the protocol: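 Phospho-rpS6 (Ser235/236) immunofluorescence, normalized and scored as % positive cells using rapamycin and DMSO controls, was read in empty-vector Tsc2-/-, p53-/- MEFs after 24 h compound exposure at 37 C; propidium iodide counted cells.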
(In general: Quantitative high-throughput screening tests each substance at several concentrations.)

Experiment [3] in a line: Validation screen for small molecules that induce DNA re-replication in MCF 10A normal breast cells (AID 463097). Note: nearly all actives have a fitted effect of over 60% in size. Note: potency is the fitted concentration of half-maximal effect. A digest of the protocol: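 DNA re-replication was detected as a rise in nuclei with elevated Hoechst fluorescence after a 48 hr compound exposure of MCF 10A cells at 37 C.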
The target in experiment [4] is Ubiquitin carboxyl-terminal hydrolase 2 (Homo sapiens) (UniProt O75604). The experiment can be described thus: qHTS Validation Assay for Inhibitors of Ubiquitin-specific Protease USP2a Using CHOP2 as the Reporter (AID 463106). A digest of the protocol:
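USP2 core (10 nM final) was preincubated with compound 30 min at RT in pH 8.0 Tris/CaCl2/beta-ME/CHAPS buffer. Ub-CHOP2 and reporter substrate (25 nM final each) were then added, with fluorescence (Ex 485/Em 531) read after 60 min. Data were normalized to NEM full inhibition and fitted to concentration-response curves.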

Experiment [5] concerns the target DNA polymerase III PolC-type (Bacillus subtilis (strain 168)) (UniProt P13267). The experiment can be described thus: qHTS Validation Assay for the Inhibitors of DNA Replication in Gram-Positive Bacteria (AID 485295).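 Note: reconstituted holoenzyme with PolC plus beta clamp SSB and primase; PicoGreen fluorescence of double-stranded DNA made on primed circular M13 template; series mostly up to about 57 µM.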 The method in brief:
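Primed replication of single-stranded M13Gori by a four-protein B. subtilis holoenzyme is measured at room temperature. Double-stranded product is quantified by PicoGreen fluorescence after an EDTA stop; inhibition is scaled between DMSO and EDTA controls.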

Experiment [6] concerns the target Tumor susceptibility gene 101 protein (Homo sapiens) (UniProt Q99816). Briefly: qHTS Validation Assay for Iinhibitors of HIV-1 Budding by Blocking the Interaction of PTAP/TSG101 (AID 485342; calls by dose curve). A digest of the protocol:
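Fluorescence anisotropy measured PTAP-Tsg101 interaction. Final concentrations were 10 uM protein domain and 50 nM labeled peptide, equilibrated 20 min at room temperature.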

Experiment [7] has as its target Beta-2 adrenergic receptor (Homo sapiens) (UniProt P07550). Briefly: qHTS validation assay of beta-arrestin-biased ligands of beta2-adrenergic receptor (AID 485366). A digest of the protocol:
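Tango cells expressing recombinant beta2-AR and beta-arrestin with tTA-driven luciferase, in DMEM with 1% FBS. Compounds were titrated up to 46 microM for 18 hr at 37 degrees C. Luminescence was read 15 min after substrate; curves were fitted and class-assigned.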

Experiment [8] deals with Thioredoxin reductase 1, cytoplasmic (Rattus norvegicus) (UniProt O89049). The experiment can be described thus: qHTS Assay for Substrates of Mammalian Selenoprotein Thioredoxin Reductase 1 (TrxR1) (AID 488772).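 Note: NADPH fluorescence in the first read after selenite addition and not the 8 min delta; series mostly up to about 57 µM; a drop in NADPH fluorescence below the no-compound background marks a TrxR1 substrate.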 A digest of the protocol: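 Quantitative HTS in Tris-HCl buffer at pH 7.5 with EDTA and Tween-20, using rat TrxR1, 400 uM NADPH and 400 uM selenite (final). A fall in initial NADPH fluorescence relative to background marked substrate behaviour.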

Experiment [9] has the same target. The experiment can be described thus: qHTS Assay for Inhibitors of Mammalian Selenoprotein Thioredoxin Reductase 1 (TrxR1) (AID 488773).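 Note: drop in NADPH fluorescence over an 8 min run after selenite addition; series mostly up to about 57 µM; nearly all actives have a fitted effect of over 40% in size.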 Conditions: Potency: inhibition. A digest of the protocol: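 Steps: enzyme (90 nM) plus NADPH (400 uM final), 5 min at ~22 deg C; compound added, 15 min; selenite (400 uM final) added; fluorescence followed for 8 min. Concentration-response curves derived from the normalized delta values.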

Experiment [10] addresses Flap endonuclease 1 (Homo sapiens) (UniProt P39748). The experiment can be described thus: qHTS Validation Assay for the Inhibitors of Human Flap endonuclease 1 (FEN1) (AID 488816). A digest of the protocol:
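Human FEN1 (10 nM) preincubated 15 min at room temperature with compounds, then flap DNA substrate added at 50 nM final. Fluorescence read at 0 and 15 min; concentration-response fitted with four-parameter Hill equation.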

Experiment [11] addresses Methanococcus maripaludis chaperonin (MmCpn) (UniProt Q6LX38). Briefly: High-Throughput Screening for Modulators of Cytosolic Chaperonin Activity: MmCpn Primary Screen (AID 488978).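 Note: 50 nM MmCpn enzyme hydrolysing 30 µM ATP at 37 °C.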 A digest of the protocol: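 Measures ATPase turnover of the M. maripaludis chaperonin (50 nM final) against 30 uM ATP over 10 min at 37C, with compound added 5 min beforehand at room temperature. ADP is quantified by HTRF immunodetection.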

A short description of experiment [12]: qHTS Validation Assay to Find Inhibitors of Chronic Active B-Cell Receptor Signaling (AID 485345; active = well fitted curve in the direction sought with a large enough effect in the main read-out, with a control signal flat, not every such curve was filed as active). The method in brief: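 TMD8 ABC-DLBCL cells stably carrying doxycycline-inducible IkappaBalpha–green luciferase fusion plus unfused red luciferase; compounds 46 uM to 3 nM, 4 h at 37C with doxycycline. Corrected green/red luminescence ratio normalized to 10 uM MG-132 and basal cell wells; curves fitted.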

Experiment [13] can be described thus: Quantitative high throughput screen for delayed death inhibitors of the malarial parasite plastid, 96 hour incubation (AID 488745). Note: nearly all actives have a fitted effect of over 70% in size. Note: potency is the fitted concentration of half-maximal effect. The method in brief:
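Growth of reporter-bearing P. falciparum in red cells is measured after 96 h with compound, covering two erythrocytic cycles. Luminescence from the integrated luciferase serves as the growth signal.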

Experiment [14] has as its target M-phase phosphoprotein 8 (Homo sapiens) (UniProt Q99549). The experiment can be described thus: qHTS Validation Assay for Inhibitors for MPP8 Chromodomain Interactions with Methylated Histone Tails (AID 488949). Note: nearly all actives have a fitted effect of over 55% in size. Note: potency is the fitted concentration of half-maximal effect. A digest of the protocol: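 Disruption of the preformed MPP8–trimethyl-H3K9 peptide complex (both 50 nM, 30 min, RT) is measured after 30 min compound exposure, using AlphaScreen proximity beads; aurintricarboxylic acid titration serves as plate control.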

A short description of experiment [15]: Cytometry Cell-Based qHTS for Inhibitors of the mTORC1 Signaling Pathway in MEF cells (AID 2668).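 Note: Tsc2-/- p53-/- mouse embryonic fibroblasts stably re-expressing wild-type Tsc2; percent cells positive for phospho-rpS6 Ser235/236 relative to propidium iodide stain; series mostly up to about 38 µM.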 A digest of the protocol: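 Pathway inhibition in WT Tsc2-rescued Tsc2-/-, p53-/- MEFs is measured as the Alexa-488 phospho-rpS6 to propidium iodide intensity ratio after 24 hrs of compound at 37 degree Celsius. PI-stained cell number gives viability.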
Experiment [16] in a line: Quantitative high throughput screen for delayed death inhibitors of the malarial parasite plastid, 48 hour incubation (AID 488752). Note: nearly all actives have a fitted effect of over 65% in size. A digest of the protocol: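 One parasite generation (48 h, 37 C, 5% CO2) of luciferase-reporter P. falciparum in erythrocytes is run with test compound; decreased luminescence indicates inhibited growth.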
In experiment [17] the target is Chromobox protein homolog 1 (Homo sapiens) (UniProt P83916). Briefly: qHTS Validation Assay for Inhibitors of HP1-beta Chromodomain Interactions with Methylated Histone Tails (AID 488953). Note: nearly all actives have a fitted effect of over 50% in size. Note: potency is the fitted concentration of half-maximal effect. The method in brief: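 Measured as loss of AlphaScreen luminescence from streptavidin donor and nickel acceptor beads (10 ug/mL final) bridging HP1-beta and biotin-H3(1-18)K9me3, each 50 nM. Compounds met the preassembled complex for 30 min at RT.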

A short description of experiment [18]: High Content Imaging Cell-Based qHTS for Inhibitors of the mTORC1 Signaling Pathway in MEF Cells (AID 2667).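 Note: Tsc2-/- p53-/- MEFs stably re-expressing wild-type Tsc2 exposed 24 h; series mostly up to about 38 µM.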 A digest of the protocol:
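WT MEFs (Tsc2-/-, p53-/- re-expressing Tsc2), in DMEM + 10% FBS, were treated with compound for 24 h at 37 C. Cells were then fixed and stained for phospho-rpS6 Ser235/236 with propidium iodide as cell count. Values are % positive cells, with thresholds set against rapamycin-treated cells.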

Chain of DNA polymerase III PolC-type (Bacillus subtilis (strain 168)) (P13267 whole entry, looked up): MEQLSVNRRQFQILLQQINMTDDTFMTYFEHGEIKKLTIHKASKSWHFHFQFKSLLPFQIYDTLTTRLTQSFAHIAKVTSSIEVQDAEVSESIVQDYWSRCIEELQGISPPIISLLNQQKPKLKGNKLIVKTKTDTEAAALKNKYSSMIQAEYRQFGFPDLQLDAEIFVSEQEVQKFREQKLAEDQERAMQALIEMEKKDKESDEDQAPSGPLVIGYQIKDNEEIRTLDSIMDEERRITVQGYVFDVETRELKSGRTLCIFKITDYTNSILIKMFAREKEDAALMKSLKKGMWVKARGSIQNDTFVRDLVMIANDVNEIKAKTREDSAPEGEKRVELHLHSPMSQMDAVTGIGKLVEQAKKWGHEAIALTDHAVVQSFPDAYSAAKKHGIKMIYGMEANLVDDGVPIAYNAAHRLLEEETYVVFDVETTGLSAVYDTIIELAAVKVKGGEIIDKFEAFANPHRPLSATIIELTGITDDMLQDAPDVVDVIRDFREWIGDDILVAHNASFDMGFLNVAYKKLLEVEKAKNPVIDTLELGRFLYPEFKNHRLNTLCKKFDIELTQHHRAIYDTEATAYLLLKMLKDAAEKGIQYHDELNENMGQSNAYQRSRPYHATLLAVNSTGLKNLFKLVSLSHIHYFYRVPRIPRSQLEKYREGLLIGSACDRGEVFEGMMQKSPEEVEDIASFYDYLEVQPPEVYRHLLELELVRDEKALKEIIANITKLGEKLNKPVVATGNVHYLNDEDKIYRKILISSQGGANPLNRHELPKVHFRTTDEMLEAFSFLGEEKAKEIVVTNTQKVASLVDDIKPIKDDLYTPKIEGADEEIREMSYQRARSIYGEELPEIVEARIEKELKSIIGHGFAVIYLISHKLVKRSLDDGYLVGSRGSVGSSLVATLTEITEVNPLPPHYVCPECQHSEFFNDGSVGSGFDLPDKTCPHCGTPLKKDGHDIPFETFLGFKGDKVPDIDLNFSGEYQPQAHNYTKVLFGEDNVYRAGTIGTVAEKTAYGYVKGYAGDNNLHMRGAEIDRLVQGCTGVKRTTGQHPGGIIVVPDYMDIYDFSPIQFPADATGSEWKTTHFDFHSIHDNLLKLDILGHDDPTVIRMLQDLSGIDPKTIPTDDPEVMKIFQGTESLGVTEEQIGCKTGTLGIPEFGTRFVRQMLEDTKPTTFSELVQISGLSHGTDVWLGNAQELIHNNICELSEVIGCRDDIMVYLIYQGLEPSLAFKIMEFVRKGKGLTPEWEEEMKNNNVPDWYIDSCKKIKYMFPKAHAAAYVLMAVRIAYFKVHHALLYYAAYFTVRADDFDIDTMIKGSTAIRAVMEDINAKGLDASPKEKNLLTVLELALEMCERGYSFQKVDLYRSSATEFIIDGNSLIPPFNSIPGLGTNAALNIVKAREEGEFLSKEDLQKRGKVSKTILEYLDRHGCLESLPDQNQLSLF
Chain of Thioredoxin reductase 1, cytoplasmic (Rattus norvegicus) (O89049 whole entry, looked up): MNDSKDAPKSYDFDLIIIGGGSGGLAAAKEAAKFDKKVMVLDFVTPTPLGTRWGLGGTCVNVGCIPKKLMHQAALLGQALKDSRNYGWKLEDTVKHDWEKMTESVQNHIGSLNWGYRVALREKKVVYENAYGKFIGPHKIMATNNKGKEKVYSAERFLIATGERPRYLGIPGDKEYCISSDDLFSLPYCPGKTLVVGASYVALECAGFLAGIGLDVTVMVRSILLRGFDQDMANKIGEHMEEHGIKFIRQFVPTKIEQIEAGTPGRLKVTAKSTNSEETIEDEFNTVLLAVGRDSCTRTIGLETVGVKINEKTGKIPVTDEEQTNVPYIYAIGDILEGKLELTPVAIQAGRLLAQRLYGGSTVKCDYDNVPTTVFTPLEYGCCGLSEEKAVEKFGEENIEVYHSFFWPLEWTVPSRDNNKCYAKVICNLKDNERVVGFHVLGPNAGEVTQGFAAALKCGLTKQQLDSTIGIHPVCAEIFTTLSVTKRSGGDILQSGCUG
Chain of M-phase phosphoprotein 8 (Homo sapiens) (Q99549 whole entry, looked up): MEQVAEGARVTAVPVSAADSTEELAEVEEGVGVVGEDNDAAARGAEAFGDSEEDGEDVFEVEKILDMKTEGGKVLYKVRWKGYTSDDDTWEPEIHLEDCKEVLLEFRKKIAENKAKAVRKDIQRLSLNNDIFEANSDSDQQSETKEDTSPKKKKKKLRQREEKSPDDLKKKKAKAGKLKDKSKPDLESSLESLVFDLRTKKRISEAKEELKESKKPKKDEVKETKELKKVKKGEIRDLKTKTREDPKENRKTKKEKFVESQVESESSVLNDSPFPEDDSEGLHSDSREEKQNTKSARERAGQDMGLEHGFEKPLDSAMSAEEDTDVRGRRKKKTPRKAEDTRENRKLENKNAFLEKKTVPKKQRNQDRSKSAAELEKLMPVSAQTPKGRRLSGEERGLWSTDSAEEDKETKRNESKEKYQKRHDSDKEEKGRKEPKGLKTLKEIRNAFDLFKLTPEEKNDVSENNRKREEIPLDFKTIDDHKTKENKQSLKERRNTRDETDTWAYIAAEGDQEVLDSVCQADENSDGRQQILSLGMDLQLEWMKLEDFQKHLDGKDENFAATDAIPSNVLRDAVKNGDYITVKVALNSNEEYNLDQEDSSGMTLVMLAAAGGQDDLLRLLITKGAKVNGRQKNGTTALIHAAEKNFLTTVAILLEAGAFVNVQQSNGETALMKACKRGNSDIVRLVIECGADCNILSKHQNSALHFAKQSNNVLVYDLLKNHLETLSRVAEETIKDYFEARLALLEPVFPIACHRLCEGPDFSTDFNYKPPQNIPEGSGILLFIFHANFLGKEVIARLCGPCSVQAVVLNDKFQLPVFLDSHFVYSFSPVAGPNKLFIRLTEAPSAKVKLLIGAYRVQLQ
Chain of Flap endonuclease 1 (Homo sapiens) (P39748 whole entry, looked up): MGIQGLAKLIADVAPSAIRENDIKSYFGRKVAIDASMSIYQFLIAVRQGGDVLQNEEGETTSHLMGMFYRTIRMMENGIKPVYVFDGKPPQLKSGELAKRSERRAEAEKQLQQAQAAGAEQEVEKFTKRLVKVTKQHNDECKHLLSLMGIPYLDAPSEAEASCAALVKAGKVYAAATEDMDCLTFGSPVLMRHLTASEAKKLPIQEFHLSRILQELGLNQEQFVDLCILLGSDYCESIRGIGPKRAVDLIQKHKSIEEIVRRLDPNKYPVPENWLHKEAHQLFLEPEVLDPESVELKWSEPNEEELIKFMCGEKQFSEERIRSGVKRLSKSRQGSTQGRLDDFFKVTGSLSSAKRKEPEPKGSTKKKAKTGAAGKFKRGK
Chain of Chromobox protein homolog 1 (Homo sapiens) (P83916 whole entry, looked up): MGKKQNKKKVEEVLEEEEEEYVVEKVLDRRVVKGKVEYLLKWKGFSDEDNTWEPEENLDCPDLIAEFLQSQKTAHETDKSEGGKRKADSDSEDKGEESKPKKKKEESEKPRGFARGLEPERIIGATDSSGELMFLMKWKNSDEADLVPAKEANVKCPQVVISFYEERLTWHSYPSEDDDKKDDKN
Chain of Methanococcus maripaludis chaperonin (MmCpn) (Q6LX38 1-543): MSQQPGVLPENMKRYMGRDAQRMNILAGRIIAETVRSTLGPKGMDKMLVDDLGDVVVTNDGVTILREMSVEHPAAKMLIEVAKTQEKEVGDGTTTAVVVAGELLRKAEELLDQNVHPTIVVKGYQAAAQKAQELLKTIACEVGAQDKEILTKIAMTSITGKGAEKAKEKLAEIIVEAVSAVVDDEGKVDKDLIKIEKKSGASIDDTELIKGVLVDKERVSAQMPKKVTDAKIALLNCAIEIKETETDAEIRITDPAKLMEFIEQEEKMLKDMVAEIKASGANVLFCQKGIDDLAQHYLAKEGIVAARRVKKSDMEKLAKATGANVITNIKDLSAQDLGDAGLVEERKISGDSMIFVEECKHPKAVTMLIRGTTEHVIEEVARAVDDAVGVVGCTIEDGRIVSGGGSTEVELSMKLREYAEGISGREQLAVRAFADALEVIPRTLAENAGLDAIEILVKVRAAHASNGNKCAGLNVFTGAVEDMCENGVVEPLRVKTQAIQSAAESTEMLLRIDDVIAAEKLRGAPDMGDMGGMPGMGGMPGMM
Chain of Tumor susceptibility gene 101 protein (Homo sapiens) (Q99816 whole entry, looked up, the tested form may be a part): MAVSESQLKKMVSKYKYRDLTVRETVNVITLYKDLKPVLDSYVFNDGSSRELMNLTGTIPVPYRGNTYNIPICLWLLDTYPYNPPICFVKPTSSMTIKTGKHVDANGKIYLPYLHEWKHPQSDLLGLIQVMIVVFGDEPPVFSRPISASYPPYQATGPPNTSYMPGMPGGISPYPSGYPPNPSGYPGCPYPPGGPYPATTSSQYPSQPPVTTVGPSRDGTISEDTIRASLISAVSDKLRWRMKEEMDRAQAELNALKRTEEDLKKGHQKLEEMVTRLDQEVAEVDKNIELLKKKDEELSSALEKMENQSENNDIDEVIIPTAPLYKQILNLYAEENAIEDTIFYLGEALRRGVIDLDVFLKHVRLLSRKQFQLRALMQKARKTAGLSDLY
Chain of Ubiquitin carboxyl-terminal hydrolase 2 (Homo sapiens) (O75604 whole entry, looked up): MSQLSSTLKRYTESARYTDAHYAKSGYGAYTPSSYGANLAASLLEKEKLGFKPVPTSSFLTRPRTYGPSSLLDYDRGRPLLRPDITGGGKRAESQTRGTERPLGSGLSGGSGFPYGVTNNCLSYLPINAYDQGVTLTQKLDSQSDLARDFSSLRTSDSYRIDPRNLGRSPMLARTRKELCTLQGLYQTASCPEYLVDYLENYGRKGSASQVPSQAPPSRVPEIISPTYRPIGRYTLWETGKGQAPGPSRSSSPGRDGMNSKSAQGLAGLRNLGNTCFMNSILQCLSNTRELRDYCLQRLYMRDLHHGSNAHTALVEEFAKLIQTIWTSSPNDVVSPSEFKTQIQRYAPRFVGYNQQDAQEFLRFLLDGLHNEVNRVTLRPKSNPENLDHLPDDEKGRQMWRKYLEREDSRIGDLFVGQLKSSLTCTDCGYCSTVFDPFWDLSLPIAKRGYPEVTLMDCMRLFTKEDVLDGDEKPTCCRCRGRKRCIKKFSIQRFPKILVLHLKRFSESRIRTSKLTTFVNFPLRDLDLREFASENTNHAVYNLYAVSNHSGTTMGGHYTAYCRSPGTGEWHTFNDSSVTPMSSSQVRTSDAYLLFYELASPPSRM

For the molecule `OC1(c2ccc(Cl)cc2)CCN(Cc2c[nH]c3ccccc23)CC1`, the outcome in [1], in experiment [6], in experiment [7], in experiment [8] and in experiment [11] was inactive. Also, the Potency entry in [2], in experiment [3], in experiment [4], in [5], in [9] and in experiment [10] was “inactive” in each case.
For the molecule `C=CCN1CCc2c(cc(O)c(O)c2Cl)C(c2ccccc2)C1` (stereo not given), the molecule was classed as inactive in experiment [1], in experiment [6], in [12], in experiment [7], in [8] and in [11]. For the same molecule, the Potency entry in [2], in [4], in experiment [5] and in experiment [10] was “inactive” each time. Moreover, the Potency in experiment [13] was 3.7 µM (active); in experiment [14], 39.8 µM (active) and inactive.
With `O=C1C2C=CC=CC2=NC(=S)N1CCN1CCC(=C(c2ccc(F)cc2)c2ccc(F)cc2)CC1` (stereo not given), the outcome in experiment [1], in experiment [6], in experiment [12], in experiment [7] and in [11] was inactive. Further, the Potency entry in experiment [2], in [15], in [4], in [5], in experiment [13] and in [16] was “inactive” each time. Further, the Potency entry in [9] and in experiment [10] was “inactive” throughout. The Potency was 7.08 µM (active) in experiment [3]; 50.1 µM (active) and inactive in experiment [14].
Take `O=[N+]([O-])c1cccc2c(Br)[nH]nc12`: the call in experiment [1], in experiment [6], in experiment [12], in experiment [8] and in [11] was inactive. The Potency result in experiment [2], in [15], in experiment [3], in experiment [4], in experiment [5] and in experiment [13] was “inactive” in each case. The Potency entry in experiment [16], in [9], in [10], in experiment [14] and in experiment [17] was “inactive” in each case.
Turning to `[Li+]`, the molecule was called inactive in [1], in experiment [6], in experiment [12], in experiment [7], in [8] and in [11]. The Potency result in [2], in experiment [15], in [3], in experiment [4], in experiment [5] and in experiment [13] was “inactive” throughout. In addition, the Potency entry in experiment [16], in experiment [9], in experiment [14] and in experiment [17] was “inactive” in each case.
Regarding `C[C@H](O)C(=O)C1=Nc2c(nc(N)[nH]c2=O)NC1`, the molecule was classed as inactive in [1], in experiment [6], in experiment [12], in [7], in experiment [8] and in experiment [11]. Further, the Potency result in experiment [18], in [15], in experiment [3], in experiment [4], in [5] and in experiment [13] was “inactive” each time. In addition, the Potency result in experiment [16], in experiment [9], in [14] and in [17] was “inactive” throughout.
Turning to `CCCCCCCCCC(=O)NC(CN1CCOCC1)[C@H](O)c1ccccc1` (stereo not given in full), the result in experiment [1], in experiment [6], in experiment [12], in experiment [7] and in experiment [11] was inactive. The Potency result in experiment [2], in experiment [4], in experiment [5], in experiment [9], in experiment [10] and in [14] was “inactive” throughout. For the same molecule, in experiment [17], the Potency result is “inactive”.
For `CN(C)C(=O)/N=N/C(=O)N(C)C`, the call in experiment [1], in experiment [6], in experiment [12], in [7], in experiment [8] and in experiment [11] was inactive. For the same molecule, the Potency entry in experiment [2], in experiment [15], in experiment [3], in experiment [4], in [5] and in [13] was “inactive” throughout. Further, the Potency entry in experiment [16], in experiment [9] and in experiment [10] was “inactive” throughout. The Potency is 31.6 µM (active) and inactive in experiment [14]; 20 µM (active) in experiment [17].
